Screening data as filed in PubChem.
Hits are enriched below; roughly 2.6% of the tested compounds scored in any of these assays.
KLF5 inh: suppresses KLF5 promoter-driven expression; inhibition, % at 5 µM; hit rate 0.23% among 290,000; DLD-1 KLF5 promoter-luciferase reporter, luminescence;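 active means inhibition above a per-plate limit of that plate's mean compound inhibition plus 3 SD, cut at about 60% in these data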;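 further: 0% = DMSO wells and 100% = LY294002 at 200 µM; higher means less KLF5 promoter-driven luciferase light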
Ba/F3 V617F tox: reduce viability of Ba/F3 cells dependent on JAK2V617F | hit rate 1.1% among 220,000 | Ba/F3 EpoR-JAK2V617F viability, ATP luminescence | AID 1446 | inhibition, % at 5.6 µM;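 active means inhibition above the campaign mean plus 3 SD over all tested compounds, cut at about 24% in these data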;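 further: cytokine-independent growth of Ba/F3 cells driven by EpoR plus mutant JAK2; 0% = DMSO-treated cells and 100% = JAK inhibitor I control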
GPR7 antag: human neuropeptides B/W receptor 1 antagonism | hit rate 1.1% among 290,000 | GPR7-expressing cells, fluorescence antagonist assay | P48145 | inhibition, % at 4.4 µM; in the data active means inhibition above about 16%, passing the limit was not always enough;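 further: cells stimulated with the agonist NPW; 0% = agonist with vehicle and 100% = vehicle without agonist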
Target sequence (P48145 whole entry, looked up): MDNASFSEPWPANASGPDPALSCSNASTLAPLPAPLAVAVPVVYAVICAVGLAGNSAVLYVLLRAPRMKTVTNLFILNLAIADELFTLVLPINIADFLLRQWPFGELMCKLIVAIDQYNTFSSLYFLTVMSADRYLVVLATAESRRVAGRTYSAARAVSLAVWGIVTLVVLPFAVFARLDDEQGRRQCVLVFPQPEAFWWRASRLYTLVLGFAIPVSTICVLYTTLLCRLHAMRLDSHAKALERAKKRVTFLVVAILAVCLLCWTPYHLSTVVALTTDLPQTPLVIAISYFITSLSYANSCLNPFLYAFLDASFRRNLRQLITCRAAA
DNA FID counter: fluorescent intercalator displacement, NS3 helicase counter-screen. AID 1845. DNA fluorescent intercalator displacement, fluorescence. hit rate 0.17% among 290,000. inhibition, % at 7.9 µM; in the data active means inhibition above about 37%;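 further: 0% = vehicle and 100% = reference compound; higher means more ethidium bromide displaced from hairpin DNA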
IEC-6 cytotox: counter-screen for KLF5 inhibitors: cytotoxicity in IEC-6 cells; IEC-6 cytotoxicity, luminescence viability; inhibition, % at 5 µM; hit rate 0.78% among 290,000; AID 1825; in the data active means inhibition above about 22%;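 further: 0% = plate median of test compound wells and 100% = cytotoxic reference compound wells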
BaF3 parental: parental Ba/F3 viability inhibition as JAK2V617F counter-screen; AID 1486; inhibition, % at 5.6 µM; CellTiter-Glo ATP luminescence; hit rate 1.1% among 220,000;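 active means inhibition above a per-campaign cutoff, the mean inhibition of all tested compounds plus 3 SD, cut at about 27% in these data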;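 further: 0% = DMSO wells and 100% = JAK Inhibitor I control wells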
Active calls of the source: *; / = not tested or not shown.

SMILES | KLF5 inh | Ba/F3 V617F tox | GPR7 antag | DNA FID counter | IEC-6 cytotox | BaF3 parental
c1ccc(-c2cnc(CSc3nnc4ccccn34)o2)cc1 | -91 | -3 | -1 | -4 | 3 | -1
CC1CCc2cc(F)ccc2N1C(=O)c1ccc2c(c1)OCO2 (configuration not stated) | -1 | 32* | 1 | -18 | 6 | 36*
C/C(=N\N=C(N)N)c1ccc(Cl)cc1Cl | -10 | -1 | 9 | 11 | 9 | 7
COc1cccc(CN(C)C(=O)c2ccc(N3CCCC3)c([N+](=O)[O-])c2)c1 | -32 | / | -9 | -40 | 5 | /
COc1cc2ccc3c(CCN(C)C)cc(OC)c(OC)c3c2cc1OC | 3 | / | -14 | 2 | -7 | /
Cc1ccc(NC(=O)Nc2cccc([N+](=O)[O-])c2)cc1F | -107 | 1 | 30* | 23 | 3 | 6
COc1ccc(-n2ncc3c(N4CCC(C)CC4)ncnc32)cc1 | -43 | / | -1 | -34 | -6 | /
CCc1ccc2nc(N=C(N)N)nc(C)c2c1 | 22 | 50* | -16 | 7 | 8 | 45*
Cc1ccc(-n2ncc3c(SCc4ccccn4)ncnc32)c(C)c1 | 30 | 12 | -15 | -32 | 1 | 35*
CC(/C=C1\SC(=S)N(CCCC(=O)Nc2ccc(C(=O)O)c(O)c2)C1=O)=C\c1ccccc1 | 2 | -3 | -6 | 39* | 0 | -2
CCN=C1NN=C(c2c[nH]c3ccccc23)CS1 | -29 | -3 | -7 | -3 | -3 | 4
Brc1ccc(-c2csc3[n+]2CCCCC3)cc1 | -25 | 55* | 7 | -2 | 0 | 55*
COc1cc(C(=O)NC(=S)Nc2csc(-c3ccc(F)cc3)n2)cc(OC)c1OC | -23 | 4 | -3 | -2 | 6 | -4
CCn1cnc2sc(C(=O)Oc3cccc(C)c3)c(C)c2c1=O | 10 | 2 | -7 | -12 | -3 | 7
COC(=O)c1ccc(S(=O)(=O)N2CCCCCC2)cc1 | -20 | -2 | -10 | -5 | 2 | 3
Nc1nn(-c2ccccc2)c(N)c1N=Nc1ccc2c(c1)OCO2 | -64 | 78* | 24* | -4 | 58* | 64*
CCC1(CC)C(=O)NN(c2ccccc2)C1=O | -22 | -2 | 0 | 6 | 2 | 6
Cc1ccccc1CSCCNC(=O)CSCc1ccc([N+](=O)[O-])cc1 | -15 | -7 | 10 | -12 | 6 | 1
O=C(Nc1ccc2ccccc2c1)c1cccc(F)c1 | -161 | -5 | 3 | -2 | 5 | -4
CC1CCN(C(C(=O)Nc2ccc(C(C)C)cc2)c2ccc3c(c2)OCO3)CC1 (configuration not stated) | -20 | -3 | -3 | 10 | 0 | -1
Cc1nc(SCc2ccccc2F)c2cnn(-c3ccccc3)c2n1 | -19 | 2 | -12 | -1 | 0 | 7
C=CCn1c(CNC(=O)c2ccco2)nnc1SCC(=O)c1ccc(F)cc1 | -6 | / | -7 | -23 | -2 | /
CC(=O)OC(COC1C[C@@H]2CC[C@@]1(C)C2(C)C)C[N+]1(C)CCCCC1 (some centres not stated) | -1 | 1 | -13 | 0 | -1 | 39*
COc1ccc(-n2c(-c3ccc(Br)cc3)c[n+]3c2CCCCC3)cc1 | -30 | 76* | 2 | 3 | 18 | 64*
CC1(C)OC(=O)C(=NNc2ccc(O)cc2)C(=O)O1 | -37 | 36* | -8 | -4 | 0 | 53*
SMILES | KLF5 inh | Ba/F3 V617F tox | GPR7 antag | DNA FID counter | IEC-6 cytotox | BaF3 parental
N=C(N)c1ccc(/C=C/c2ccc(C(=N)N)cc2O)cc1 | -8 | -2 | -9 | 53* | 2 | -2
COc1ccc(C(=O)OCC(=O)c2ccc(C3CCCCC3)cc2)cc1 | 2 | -4 | -6 | -1 | 0 | 1
Cc1ccccc1Nc1c(N)c(=O)oc2ccccc12 | -30 | 0 | -4 | -4 | 2 | -1
O=C(NCc1cccnc1)/C(=C/c1ccc(-c2ccc(Cl)cc2)o1)S(=O)(=O)c1ccccc1 | 17 | 8 | 27* | -22 | 6 | 9
CCOc1cc(/C=C(\CC(=O)O)c2nc3ccccc3s2)ccc1OC | -5 | 9 | 0 | -41 | 12 | 41*
COc1ccc(CCn2c(=N)c(C(=O)NCCN3CCOCC3)cc3c(=O)n4cccc(C)c4nc32)cc1OC | -7 | / | -16 | 56* | 10 | /
COc1cccc(N2CCN(S(=O)(=O)c3ccc(-c4coc(C)n4)cc3)CC2)c1 | -13 | / | 6 | -54 | -9 | /
CC1(C)OC(=O)C(=NNc2ccccc2)C(=O)O1 | 9 | -2 | -2 | 1 | 0 | 0
Cn1ncc([N+](=O)[O-])c1C(=O)N/N=C/c1cccc([N+](=O)[O-])c1 | -9 | -2 | -9 | 4 | 0 | -4
COc1ccc(CCNC(C)C(=O)Nc2ccc(S(N)(=O)=O)cc2)cc1 (configuration not stated) | -13 | / | -5 | -4 | 1 | /
CCOC(=O)c1cnc2ccc(OC)cc2c1Nc1ccc(N2CCN(C)CC2)cc1 | -13 | / | 17 | 44* | -6 | /
CC[n+]1c(/C=C2/C=C(C)CC(C)C2)sc2ccccc21 (configuration not stated) | -25 | 60* | -3 | -18 | 1 | 55*
O=[N+]([O-])c1ccc(N2CCN(c3cccc(Cl)c3)CC2)cn1 | -18 | / | 21* | -17 | 1 | /
CN(C)CCNc1cc(-c2ccncc2)nc2ccccc12 | -19 | 3 | 0 | 77* | 8 | 8
O=C(NCCc1ccccc1)c1ccc2c(=O)[nH]c3c(C(=O)NCC4CCCO4)sc(=S)n3c2c1 (configuration not stated) | -37 | / | 0 | 49* | -5 | /
CC(C)CCNC(=O)COc1ccc(C(=O)c2ccccc2)cc1 | -4 | 1 | -3 | -32 | 7 | 7
CCOC(=O)C1(CCOC)CCN(C(=O)c2ccccc2-c2cccc(C)c2)CC1 | -27 | 4 | 11 | -35 | 4 | 82*
Cc1cc(N2CCOCC2)nc2ccc(NC(=S)NCCN(C)C)cc12 | -22 | / | 26 | 52* | 3 | /
CCN(CC)C(=S)Nc1ccc(OC)cc1 | 3 | -4 | -5 | 0 | -6 | 1
